Only some compounds are listed: those with a hit (about 2.5% of all), similar ones and a draw of the others.
Rce1 inh: blocks yeast Ras-converting enzyme; Q03530; yeast membranes, quenched prenylated peptide cleavage fluorescence; calls only; 290,000 tested, 0.27% active; AID 2563;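 active means fall in fluorescence gain of 50% or more versus controls, with final raw signal at or below 3038400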;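 further: plate controls were neutral control wells for no effect and wells lacking membranes for full effect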
Target sequence (Q03530 whole entry, looked up): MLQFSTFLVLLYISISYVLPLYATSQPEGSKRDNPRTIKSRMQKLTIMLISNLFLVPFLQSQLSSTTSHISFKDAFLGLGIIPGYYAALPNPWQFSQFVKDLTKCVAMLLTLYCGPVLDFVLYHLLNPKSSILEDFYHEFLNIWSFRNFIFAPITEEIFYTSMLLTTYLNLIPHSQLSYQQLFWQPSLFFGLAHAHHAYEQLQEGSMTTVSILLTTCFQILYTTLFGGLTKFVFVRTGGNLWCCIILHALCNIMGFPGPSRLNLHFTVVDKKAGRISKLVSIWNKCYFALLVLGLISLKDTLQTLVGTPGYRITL
MEKK2wt PB1 HTS: raises or lowers MEK5 binding to wildtype human MEKK2 PB1 domain. bead flow cytometry, Alexa488-MEK5 binding to MEKK2 WT; actives lie on both sides. binding response (% of control), % at 10 µM. 290,000 tested, 1.1% active. AID 1531; in the data active means binding response below about 67% or above about 130%
UBC13 polyUb: inhibitors of human UBC13 polyubiquitin chain formation; TR-FRET; inhibition, % at 20 µM; 330,000 tested, 0.47% active; in the data active means inhibition above about 45%, passing the limit was not always enough
Target sequence (P61088 whole entry, looked up): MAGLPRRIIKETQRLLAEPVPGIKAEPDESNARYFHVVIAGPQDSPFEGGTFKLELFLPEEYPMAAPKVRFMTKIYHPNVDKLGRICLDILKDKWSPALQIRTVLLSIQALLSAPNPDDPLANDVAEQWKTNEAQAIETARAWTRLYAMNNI
MEKK3 PB1 HTS: modulators (inhibitors or enhancers) of MEK5 binding to human MEKK3 PB1 domain. binding response (% of control), % at 10 µM. 290,000 tested, 1.4% active. Q99759. bead-based flow cytometry, Alexa488-MEK5 binding to MEKK3; actives lie on both sides; 0 = blocked by unlabeled MEK5, 100 = vehicle;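 active means binding response more than 3 SD above or below the average of its plate-row segment, actives on both sides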;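 further: Alexa488 bead fluorescence after subtracting the streptavidin-only scavenger bead signal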
MEKK2 mut-MEK5: signal of MEK5 binding to mutant human MEKK2 PB1 domain; bead flow cytometry, Alexa488-MEK5 binding to MEKK2 mutant; percent response, % at 10 µM; 290,000 tested, 0.35% active; in the data active means percent response above about 24%, passing the limit was not always enough
MEKK2wt confirm: raises or lowers MEK5 binding to wildtype human MEKK2, retest; shares compounds with MEKK3 PB1 HTS; bead flow cytometry, Alexa488-MEK5 binding to MEKK2 WT; actives lie on both sides; binding response (% of control), % at 10 µM; 5,900 tested, 2.4% active; AID 1892; in the data active means binding response below about 16% or above about 210%; inactive means in between
MEKK2mut confirm: signal of MEK5 binding to mutant human MEKK2, retest; shares compounds with MEKK3 PB1 HTS; bead flow cytometry, Alexa488-MEK5 binding to MEKK2 mutant; percent response, % at 10 µM; 5,900 tested, 2% active; AID 1893; in the data active means percent response mostly above about 71%, no sharp cut-off; inactive means mostly below about 38%;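 further: higher means compound restores mutant binding toward wildtype level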
MEKK3 confirm: confirmation of inhibitors of MEK5 binding to human MEKK3. shares compounds with MEKK3 PB1 HTS. bead flow cytometry, Alexa488-MEK5 binding to MEKK3; hits give low values. binding response (% of control), % at 10 µM. 5,900 tested, 1.8% active. AID 1894;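 active means binding response below 72% of control, or above a set upper limit, though filed actives all read lower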;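 further: 100% = DMSO only wells and 0% = binding blocked by excess unlabeled MEK5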
Numbers without * were called inactive; i = inactive; x = no result given; [ ] = another dose, or the depositor's remark.

SMILES	Rce1 inh	MEKK2wt PB1 HTS	UBC13 polyUb	MEKK3 PB1 HTS	MEKK2 mut-MEK5	MEKK2wt confirm	MEKK2mut confirm	MEKK3 confirm
C(=C\c1ccc2ccccc2n1)/c1ccccc1	i	34.0*[inhibitor]	-14.4	40.0*[inhibitor]	-12.0	100.0	-3.0	94.0
CC1(C)Cc2c(sc(NC(=O)Nc3ccccc3)c2C(N)=O)CO1	i	108.0	8.1	105.0	10.0	x	x	x
CN(c1ncc(C(F)(F)F)cc1Cl)N1C(=O)c2cccc([N+](=O)[O-])c2C1=O	i	97.0	-6.9	98.0	-4.0	x	x	x
COc1cc(NC(=O)Cc2cccs2)c(C(=O)O)cc1OC	i	111.0	4.9	107.0	6.0	x	x	x
CN(C)c1ccc(/C=C2\SC(N3CCCCC3)=NC2=O)cc1	i	110.0	-106.5	111.0	6.0	x	x	x
Cc1cc(C)c2sc(N(CCCN(C)C)C(=O)c3ccc(Br)s3)nc2c1	i	189.0*	28.4	114.0	28.0	204.0	54.0	111.0
COc1ccccc1N1CCN(CCCNC(=O)Nc2ccccc2C)CC1	i	119.0	2.9	110.0	29.0*	115.0	-1.0	106.0
N#CCc1nn2c(-c3ccccc3)ccnc2c1C#N	i	96.0	11.3	94.0	-5.0	x	x	x
CCc1cc(=O)oc2cc(C)cc(OCC(=O)C(C)(C)C)c12	i	70.0	8.1	72.0*[inhibitor]	-23.0	101.0	-1.0	103.0
CN(C(=O)CCS(=O)(=O)c1cc2c(cc1Cl)NC(=O)CO2)C1CCCCC1	i	98.0	2.6	101.0	3.0	x	x	x
CN(C)CCCN(C(=O)c1ccc(S(=O)(=O)N2CCCCCC2)cc1)c1nc2c(F)cccc2s1	i	134.0*	15.8	105.0	14.0	127.0	10.0	101.0
O=C(Nc1ccc(-c2nc3ccccc3[nH]2)cc1)c1ccc2c(c1)OCO2	i	83.0	6.9	81.0*[inhibitor]	-5.0	84.0	-13.0	85.0
COc1ccc(C(=O)NNC(=O)c2ccccn2)cc1	i	103.0	-11.5	106.0	-2.0	x	x	x
O=C(Nc1cc(-c2ccccc2)[nH]n1)c1ccccc1F	i	38.0*[inhibitor]	4.6	35.0*[inhibitor]	-48.0	104.0	5.0	102.0
O=C(N/N=C/c1c[nH]c2ccccc12)c1cc(-c2ccc3ccccc3c2)n[nH]1	i	138.0*	8.8	112.0	15.0	104.0	-5.0	102.0
CCOC(=O)c1ccc(NC(=O)C2(c3ccc(Cl)cc3)CCCC2)cc1	i	106.0	-0.3	101.0	-1.0	x	x	x
Nc1ccc(CN2CCCCCC2)cc1	i	136.0*	-0.8	116.0	13.0	41.0	-20.0	81.0
CCNC(=O)CSc1nnc(C2CC2)n1-c1ccccc1	i	101.0	0.1	106.0	8.0	x	x	x
COc1ccc(C(CCN2CCN(c3ccccc3)CC2)c2c(O)cc(OC)cc2OC)cc1 (configuration not stated)	i	135.0*	27.9	98.0	8.0	140.0	20.0	107.0
CCc1c(C)nc2ncnn2c1N1CCC(C(=O)NCc2cccs2)CC1	i	6.0*[inhibitor]	-3.6	3.0*[inhibitor]	-46.0	93.0	-8.0	93.0
COC(=O)c1ccccc1NC(=S)N1CCN(c2ccccc2)CC1	i	104.0	-10.5	108.0	8.0	x	x	x
Cc1ccc(NC2c3ccccc3C(=O)N2c2cccnc2)cc1 (configuration not stated)	i	109.0	-7.6	127.0	24.0	x	x	x
Cc1sc2ncnc(N3CCC(C(=O)Nc4sc5c(c4C(N)=O)CCC(C)C5)CC3)c2c1C (configuration not stated)	x	x	-2.5	x	x	x	x	x
COc1ccc2ccccc2c1/C=N/O	i	121.0	-6.8	133.0*	6.0	98.0	1.0	101.0
COc1ccc(/C=C2\SC(=S)N(CCC(=O)NCCCn3ccnc3)C2=O)cc1	i	100.0	-4.6	97.0	7.0	x	x	x
CCC1(c2ccc(F)cc2)NC(=O)N(CC(=O)NC2CCCCCC2)C1=O (configuration not stated)	x	x	13.6	x	x	x	x	x
N#Cc1ccccc1CSc1nc2ccsc2c(=O)n1Cc1ccccn1	i	100.0	3.1	104.0	-1.0	x	x	x

Screening results from PubChem BioAssay.
